Experimental findings from PMC12136788 are described below.

Changes are numbered by the printed parent chain. Over roughly 24,000 sequences, “enrichment r” has its median near 0.99; the highest 2% begin near 3.7. The entries come from a sample that favours the highest values as a whole.

T1: UNK ZnF1-3 (human, UniProt Q9C0B0 31-174)
T1 sequence: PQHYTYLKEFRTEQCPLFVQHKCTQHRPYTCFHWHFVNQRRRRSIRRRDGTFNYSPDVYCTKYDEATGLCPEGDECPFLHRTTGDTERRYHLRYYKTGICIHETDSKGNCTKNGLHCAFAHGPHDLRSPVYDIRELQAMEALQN

B1: 19988787_19988907_277_5pUTR_ENSG00000144566_ENST00000273047|human|control|control (ssRNA)
RNA: GGGAGUUCUACAGUCCGACGAUCCGGCGUCGCCUGCUCUUAGCGCCGCUCCCCUCACACUGGACUGUGCGGGGCUCGUGCCGUGGUGCCGCCCCUGUCGGGCUCCGUCUCCGCCUCUCGCCGCUCCCCCUUCCUCUUUCCUUUCAACAGAGGAUUGAGCAUCA
B2: 178098831_178098951_708_CDS_ENSG00000116044_ENST00000397062|human|control|control (ssRNA)
RNA: GGGAGUUCUACAGUCCGACGAUCGAAAAAGGCUUUCUCUUGCUCCUUUUGGAGUUGUUCUUGUCUUUCCUUUUCAAGUUUUUUCUGUUUUUCCAGCUCAUACUCUUUCCGUCGCUGACUGAAGUCAAAUACUUCUCGACUUACCAACAGAGGAUUGAGCAUCA
B3: chr10:1038518:1038519:+_ENSG00000107937_ENST00000545048|hu_hu|hu_hu_hu_mus_False|68_68 (ssRNA)
RNA: GGGAGUUCUACAGUCCGACGAUCCAGUCUGUCAUGGUAAUUCUGUUGAGUAAAUUUGACUUUUCUCAUGUAAAAAUGUCGAAUCCGAUGAAUUUGAUAAUGUUUAUGAAUAACCGUUGGAGUCUUUCGUUGAGUCUUGGAUAACAACAGAGGAUUGAGCAUCA
B4: chr8:30550554:30550555:-_ENSG00000104687_ENST00000414019|hu_mus|FALSE|FALSE (ssRNA)
RNA: GGGAGUUCUACAGUCCGACGAUCGCCGGCAUUCUCCAGUUCCUCGGUGCAGUUGGAACUGAUGAGUGAAUCAAAAUUUCUCAGUACCUUAUCAUGCCUGAUCAUAAGAGAUGUCUUGGAGCCCAGGGCAGAGAGGAUGCCCGCCAACAGAGGAUUGAGCAUCA
B5: chr6:106728040:106728041:+_ENSMUSG00000013736_ENSMUST00000057578|mus_mus|FALSE|FALSE (ssRNA)
RNA: GGGAGUUCUACAGUCCGACGAUCAGGAGCCACACCAAGAUCAUAGAUCAGGUGGAUCAAAUGGUUUACAUGGUCACCAGUAAGAAUUUUCUUCAGUUCUACCCAAAUCCUCUCUCCUGAUAUUCCAGCCAAACCUUUGGCAUUCAACAGAGGAUUGAGCAUCA
B6: chr22:19452774:19452775:-_ENSG00000070010_ENST00000399523|hu_hu|hu_hu_hu_mus_False|88_108 (ssRNA)
RNA: GGGAGUUCUACAGUCCGACGAUCCUUUUCAUUAUAGUUGAUAGCAAUCACAUCCCCAGUCGUCAGACAGGCGAAGUUUCUCAAUGCAUUUUCUAAUACCGCUUUAGGGUUGGUAAUAUCCAGGAAGUCUGGGCUCUGAGGCUGCAACAGAGGAUUGAGCAUCA
B7: chr7:148083511:148083512:+_ENSMUSG00000025487_ENSMUST00000026560|mus_mus|motif|central (ssRNA)
RNA: GGGAGUUCUACAGUCCGACGAUCCAAAUCCAGCACUCGCGGCUGCACCCACGUCAUGUGAACCCGCUUGUCCACCUCGUCGGUGCUGCCUCUCACCAGCCCCACCGAGAGUGCCUUCAUCACCAGCAACUCCACCUUGUUGACCAACAGAGGAUUGAGCAUCA
B8: chr16:46836887:46836888:-_ENSG00000155330_ENST00000285697|hu_mus|motif|central (ssRNA)
RNA: GGGAGUUCUACAGUCCGACGAUCACCAACAGAGUUUGAAGACAAAUAUCAGAGAAUAAGUCUUUGAUUGAUAAUUUUUCGGUUUAUUUCUGCCAAGGCAACUGAAAACACGAAAGCCUUCUCAUCAGAGAGGUUAGCAUAGAUCAACAGAGGAUUGAGCAUCA
B9: chr12:48362563:48362564:+_ENSG00000134291_ENST00000256686|hu_hu|hu_hu_hu_mus_False|1_68 (ssRNA)
RNA: GGGAGUUCUACAGUCCGACGAUCUCCGUCAAGCCCUUCGAUAGACCCUUGCGGGGGAAACUGUAAUAAUUCUAACUGGGGAAGGAAAAGAAACGCCAAAAACUUUCCAAAAAGCGGGGGUGGGGUGAGGCGGGAGGUUGGGAACAACAGAGGAUUGAGCAUCA
B10: chr9:127911758:127911759:-_ENSG00000119414_ENST00000373547|hu_mus|motif|central (ssRNA)
RNA: GGGAGUUCUACAGUCCGACGAUCUCUCAAACGAGUCCAAGGUGGGGUAGGAGGAGUGACAAAACUGAUAGAAAAACACUGCGGUUGACACCAUAACAAACAAUAAAUUUAGAUAAUUUAAAAUUAAAAAAAAAGGCAAGAGGCCAACAGAGGAUUGAGCAUCA
B11: chr12:48362563:48362564:+_ENSG00000134291_ENST00000256686|hu_hu|hu_hu_hu_mus_False|68_108 (ssRNA)
RNA: GGGAGUUCUACAGUCCGACGAUCUCCGAAGGGUGAAUCGAUAGACCCUUGCGGGGGAAACUGUAAUAAUUCUAACUGGGGAAGGAAAAGAAACGCCAAAAACUUUCCAAAAAGCGGGGGUGGGGUGAGGCGGGAGGGGGAGGUCAACAGAGGAUUGAGCAUCA
B12: 118497214_118499730_2480_CDS_ENSG00000065183_ENST00000349139|human|control|control (ssRNA)
RNA: GGGAGUUCUACAGUCCGACGAUCAUAAGAGAAAGGCAGCACAAGUAGAGAUUCUUCCAGCUCACUCGACUUGAUCCCUUUAAAAAUCUCUAAUACAUAAGCUGAAGGUGAGAUACUGCCAUAAGCCAUUAGGAUGGGGUUGCUCAACAGAGGAUUGAGCAUCA
B13: chr12:48362563:48362564:+_ENSG00000134291_ENST00000256686|hu_hu|hu_hu_hu_mus_False|68_68 (ssRNA)
RNA: B9 RNA with U137G, U138G, G140A, A142G, A143U
B14: chr9:127911758:127911759:-_ENSG00000119414_ENST00000373547|hu_mus|FALSE|FALSE (ssRNA)
RNA: B10 RNA with G82U, G83A

This assay has as its target T1, UNK ZnF1-3. Nature of the assay: nsRBNS (natural sequence RNA bind-n-seq); RBNS binding buffer (assumed for nsRBNS): 25 mM Tris pH 7.5, 150 mM KCl, 3 mM MgCl2, 0.01% Triton X-100, 500 ug/ml BSA, 20 U/ml SUPERase-In, 4 C; UNK is unkempt and MSI1 is Musashi-1; names of the RNAs are library labels; protein concentration not given here; high values mean tight binding.
As to B1, the binding signal worked out at 0.72 enrichment R.

B2 displayed a binding signal of 0.134 enrichment R.

B3: the binding signal stood at 0.535 enrichment R.

B4 registered a binding signal of 1.28 enrichment R.

Take B5: the binding signal is 0.982 enrichment R.

In turn, B6 came in with a binding signal of 0.864 enrichment R.

In the case of B7, the binding signal was 0.75 enrichment R.

B8 registered a binding signal of 0.868 enrichment R.

As to B9, the binding signal was 3.33 enrichment R.

As for B10, the binding signal was 14 enrichment R.

B11 registered a binding signal of 3.2 enrichment R.

Molecule B12 came in with a binding signal of 1.8 enrichment R.

B13: the binding signal amounted to 4.07 enrichment R.

B14 yielded a binding signal of 10.5 enrichment R.
